From the supplement of paper PMC6378613

Compound: Cc1ccc(-c2ccc3c(ccc4sc5c(c43)NC[C@@H](C)NC5=O)n2)cn1
Test: kinase activity remaining relative to vehicle control; higher = less inhibition
Description: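 In vitro radiometric kinase profiling of the MK2 inhibitor PF-3644022 at 0.1, 1 and 10 µM against a panel of kinases (MRC International Centre for Kinase Profiling, Dundee). Read-out is % kinase activity remaining relative to the vehicle control, mean of n=2.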

UniProt Q06187, sequence (Q06187 whole entry, looked up): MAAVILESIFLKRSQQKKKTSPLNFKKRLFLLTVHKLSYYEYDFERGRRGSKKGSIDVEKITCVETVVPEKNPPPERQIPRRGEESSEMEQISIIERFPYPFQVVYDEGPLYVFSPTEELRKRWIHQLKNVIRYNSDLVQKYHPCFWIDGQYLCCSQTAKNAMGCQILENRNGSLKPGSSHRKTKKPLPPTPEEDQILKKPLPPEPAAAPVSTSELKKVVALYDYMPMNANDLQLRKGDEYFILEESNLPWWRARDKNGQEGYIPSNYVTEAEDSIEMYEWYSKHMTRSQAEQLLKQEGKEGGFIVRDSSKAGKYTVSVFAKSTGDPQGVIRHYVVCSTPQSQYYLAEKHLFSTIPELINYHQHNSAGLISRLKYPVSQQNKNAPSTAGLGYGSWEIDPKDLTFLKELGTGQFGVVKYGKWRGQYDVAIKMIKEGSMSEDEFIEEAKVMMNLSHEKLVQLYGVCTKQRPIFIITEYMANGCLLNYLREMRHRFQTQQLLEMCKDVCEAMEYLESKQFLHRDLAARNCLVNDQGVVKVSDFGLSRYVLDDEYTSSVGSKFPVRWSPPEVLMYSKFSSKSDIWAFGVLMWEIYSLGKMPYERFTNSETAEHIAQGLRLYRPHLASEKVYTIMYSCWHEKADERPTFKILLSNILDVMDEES
UniProt P50750, sequence (P50750 whole entry, looked up): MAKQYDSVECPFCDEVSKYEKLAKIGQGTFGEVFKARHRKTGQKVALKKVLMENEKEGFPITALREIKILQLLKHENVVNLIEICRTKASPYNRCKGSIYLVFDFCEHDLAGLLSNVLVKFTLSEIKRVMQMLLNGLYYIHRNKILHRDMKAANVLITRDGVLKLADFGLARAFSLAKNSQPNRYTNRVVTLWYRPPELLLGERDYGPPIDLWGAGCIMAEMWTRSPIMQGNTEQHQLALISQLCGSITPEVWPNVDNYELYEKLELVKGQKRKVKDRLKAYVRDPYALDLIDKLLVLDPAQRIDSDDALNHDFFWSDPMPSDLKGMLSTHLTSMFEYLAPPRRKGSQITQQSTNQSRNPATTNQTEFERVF
UniProt Q5TCY1, sequence (Q5TCY1 whole entry, looked up): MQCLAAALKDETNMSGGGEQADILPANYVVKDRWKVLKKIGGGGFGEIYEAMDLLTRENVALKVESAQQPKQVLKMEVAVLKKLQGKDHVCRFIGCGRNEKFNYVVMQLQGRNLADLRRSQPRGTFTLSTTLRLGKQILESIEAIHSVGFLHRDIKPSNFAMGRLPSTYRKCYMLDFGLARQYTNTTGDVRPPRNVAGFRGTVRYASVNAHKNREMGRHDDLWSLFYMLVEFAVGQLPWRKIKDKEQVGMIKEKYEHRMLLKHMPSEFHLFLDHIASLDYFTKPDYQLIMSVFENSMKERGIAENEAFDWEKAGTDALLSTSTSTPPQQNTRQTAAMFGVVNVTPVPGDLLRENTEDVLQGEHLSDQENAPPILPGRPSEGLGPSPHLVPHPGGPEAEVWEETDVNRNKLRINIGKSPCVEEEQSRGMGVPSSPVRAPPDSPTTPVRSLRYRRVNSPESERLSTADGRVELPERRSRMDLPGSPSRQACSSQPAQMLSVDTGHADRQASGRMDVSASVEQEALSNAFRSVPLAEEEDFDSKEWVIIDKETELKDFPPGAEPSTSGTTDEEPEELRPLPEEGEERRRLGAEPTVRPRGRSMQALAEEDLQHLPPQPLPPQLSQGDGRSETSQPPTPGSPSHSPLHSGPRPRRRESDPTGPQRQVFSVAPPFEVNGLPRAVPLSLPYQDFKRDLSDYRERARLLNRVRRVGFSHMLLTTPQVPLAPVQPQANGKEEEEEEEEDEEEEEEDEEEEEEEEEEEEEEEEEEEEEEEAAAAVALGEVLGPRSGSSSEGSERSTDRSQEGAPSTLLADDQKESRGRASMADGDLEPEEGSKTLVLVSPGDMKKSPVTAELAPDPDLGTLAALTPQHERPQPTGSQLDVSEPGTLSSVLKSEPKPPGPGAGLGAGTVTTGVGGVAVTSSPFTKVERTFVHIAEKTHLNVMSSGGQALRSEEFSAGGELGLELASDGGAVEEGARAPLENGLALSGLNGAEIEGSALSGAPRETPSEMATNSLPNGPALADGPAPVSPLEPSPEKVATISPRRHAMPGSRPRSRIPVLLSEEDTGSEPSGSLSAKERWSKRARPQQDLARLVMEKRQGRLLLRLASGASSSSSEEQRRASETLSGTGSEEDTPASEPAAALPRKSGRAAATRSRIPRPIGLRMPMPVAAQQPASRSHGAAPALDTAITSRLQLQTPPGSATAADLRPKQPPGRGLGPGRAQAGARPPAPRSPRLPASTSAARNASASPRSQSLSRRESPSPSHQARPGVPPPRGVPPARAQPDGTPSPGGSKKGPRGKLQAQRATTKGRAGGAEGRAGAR
UniProt Q99683, sequence (Q99683 whole entry, looked up): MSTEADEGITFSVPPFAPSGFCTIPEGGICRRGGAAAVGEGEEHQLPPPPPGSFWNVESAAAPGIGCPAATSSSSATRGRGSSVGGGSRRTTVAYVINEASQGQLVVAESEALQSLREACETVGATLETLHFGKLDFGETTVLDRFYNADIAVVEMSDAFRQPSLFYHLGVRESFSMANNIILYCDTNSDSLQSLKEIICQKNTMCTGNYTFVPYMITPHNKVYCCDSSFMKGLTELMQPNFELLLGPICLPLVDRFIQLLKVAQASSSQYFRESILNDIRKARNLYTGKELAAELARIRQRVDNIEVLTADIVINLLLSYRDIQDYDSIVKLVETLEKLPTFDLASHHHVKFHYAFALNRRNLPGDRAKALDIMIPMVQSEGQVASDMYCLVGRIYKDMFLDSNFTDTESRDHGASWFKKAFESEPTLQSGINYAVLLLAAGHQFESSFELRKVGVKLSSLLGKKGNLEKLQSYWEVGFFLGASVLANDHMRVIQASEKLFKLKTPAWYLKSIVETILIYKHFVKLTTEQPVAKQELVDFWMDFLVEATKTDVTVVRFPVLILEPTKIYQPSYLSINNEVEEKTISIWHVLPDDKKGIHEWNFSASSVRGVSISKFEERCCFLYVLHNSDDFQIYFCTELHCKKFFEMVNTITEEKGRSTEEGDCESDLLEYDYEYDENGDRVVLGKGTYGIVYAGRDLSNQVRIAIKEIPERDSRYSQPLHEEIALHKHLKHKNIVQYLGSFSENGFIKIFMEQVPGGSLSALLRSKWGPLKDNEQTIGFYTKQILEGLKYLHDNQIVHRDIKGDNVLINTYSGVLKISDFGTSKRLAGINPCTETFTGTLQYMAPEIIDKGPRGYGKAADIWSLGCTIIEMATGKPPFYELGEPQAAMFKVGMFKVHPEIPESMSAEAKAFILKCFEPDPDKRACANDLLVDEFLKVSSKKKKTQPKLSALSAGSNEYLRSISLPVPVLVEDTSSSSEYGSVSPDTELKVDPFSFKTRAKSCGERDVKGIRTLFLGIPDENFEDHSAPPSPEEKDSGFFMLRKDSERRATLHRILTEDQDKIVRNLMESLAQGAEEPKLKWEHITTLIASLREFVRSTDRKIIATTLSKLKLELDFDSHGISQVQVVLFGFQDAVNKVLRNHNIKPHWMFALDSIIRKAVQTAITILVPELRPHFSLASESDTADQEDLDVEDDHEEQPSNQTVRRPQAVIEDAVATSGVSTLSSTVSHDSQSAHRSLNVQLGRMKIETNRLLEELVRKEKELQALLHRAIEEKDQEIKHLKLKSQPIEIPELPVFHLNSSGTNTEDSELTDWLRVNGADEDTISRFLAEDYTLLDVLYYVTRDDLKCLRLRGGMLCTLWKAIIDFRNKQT
UniProt Q9Y4K4, sequence (Q9Y4K4 whole entry, looked up): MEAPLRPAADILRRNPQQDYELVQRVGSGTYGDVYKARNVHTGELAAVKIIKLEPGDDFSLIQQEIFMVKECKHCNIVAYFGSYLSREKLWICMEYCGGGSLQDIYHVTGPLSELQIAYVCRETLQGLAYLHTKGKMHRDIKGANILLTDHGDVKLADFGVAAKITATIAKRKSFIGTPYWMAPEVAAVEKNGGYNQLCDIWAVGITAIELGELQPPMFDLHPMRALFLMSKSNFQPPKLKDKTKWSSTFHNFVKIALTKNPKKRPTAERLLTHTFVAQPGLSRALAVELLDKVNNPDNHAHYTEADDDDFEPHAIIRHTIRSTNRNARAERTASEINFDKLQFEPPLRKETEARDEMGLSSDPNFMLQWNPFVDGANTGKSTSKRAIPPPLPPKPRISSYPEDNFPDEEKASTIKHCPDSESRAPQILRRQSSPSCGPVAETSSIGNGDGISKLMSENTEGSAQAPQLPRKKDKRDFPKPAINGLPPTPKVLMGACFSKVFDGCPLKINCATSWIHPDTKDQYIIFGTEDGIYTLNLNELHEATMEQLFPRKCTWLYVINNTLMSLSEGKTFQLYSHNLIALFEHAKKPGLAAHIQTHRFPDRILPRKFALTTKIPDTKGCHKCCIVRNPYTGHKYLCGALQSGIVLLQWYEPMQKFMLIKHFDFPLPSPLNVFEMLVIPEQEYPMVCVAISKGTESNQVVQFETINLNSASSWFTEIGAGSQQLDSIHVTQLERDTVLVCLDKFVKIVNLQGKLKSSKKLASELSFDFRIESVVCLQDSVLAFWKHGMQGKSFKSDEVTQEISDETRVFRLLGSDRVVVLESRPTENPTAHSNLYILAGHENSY
UniProt Q14012, sequence (Q14012 whole entry, looked up): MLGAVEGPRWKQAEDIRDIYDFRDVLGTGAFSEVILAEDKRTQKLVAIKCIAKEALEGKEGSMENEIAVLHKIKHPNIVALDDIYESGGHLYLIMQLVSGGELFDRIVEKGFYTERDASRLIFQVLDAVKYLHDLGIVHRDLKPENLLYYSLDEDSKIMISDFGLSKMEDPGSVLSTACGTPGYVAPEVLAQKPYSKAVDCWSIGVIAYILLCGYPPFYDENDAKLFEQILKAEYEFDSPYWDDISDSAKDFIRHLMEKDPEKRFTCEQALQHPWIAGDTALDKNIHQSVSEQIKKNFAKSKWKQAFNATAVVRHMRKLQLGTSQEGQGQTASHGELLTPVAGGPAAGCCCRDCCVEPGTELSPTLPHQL

Row | Target | kinase activity remaining (inhibitor concentration 0.1 µM) [%] | kinase activity remaining (inhibitor concentration 1 µM) [%] | kinase activity remaining (inhibitor concentration 10 µM) [%]
1 | ASK1 (UniProt Q99683) | 106 | 80 | 10
2 | CAMK1 (UniProt Q14012) | 96 | 97 | 68
3 | BRSK1 (UniProt Q8TDC3) | 86 | 55 | 29
4 | TTBK1 (UniProt Q5TCY1) | 103 | 104 | 96
5 | PHK | 110 | 91 | 86
6 | RSK2 (UniProt P51812) | 104 | 79 | 50
7 | BTK (UniProt Q06187) | 120 | 118 | 107
8 | MAP4K5 (UniProt Q9Y4K4) | 111 | 108 | 61
9 | PKB alpha (UniProt P31749) | 109 | 97 | 98
10 | MEKK1 (UniProt Q13233) | 102 | 109 | 109
11 | CDK9-Cyclin T1 (UniProt P50750) | 109 | 96 | 51
12 | PLK1 (UniProt P53350) | 102 | 114 | 98
13 | ERK1 (UniProt P27361) | 111 | 108 | 112
14 | FGF-R1 | 95 | 91 | 68
